From PubChem BioAssay (Tox21)
Results filed as inconclusive are left out. Unmarked numbers belong to inactive results. The call rests on the fitted dose curve; in most records, active means well fitted activation curve with a large enough effect in the repeat runs; inconclusive means weak or mixed curves; inactive means flat fitted curve, though single readings scatter.

assay: A CellTox Green Cytotoxicity Assay to monitor cytotoxicity in HepG2 cells - 24 hour (AID 1224878); details: CellTox Green fluorescence; series mostly up to 76.8 µM; cytotoxicity: at the top concentration; further: nearly all actives have a fitted effect of over 45% in size
Text: National Center for Advancing Translational Sciences [NCATS]
NIH Chemical Genomics Center [NCGC]
U.S. Environmental Protection Agency [EPA]
National Institutes of Environmental Health Sciences [NIEHS]
National Toxicology Program [NTP]
Cell-based models are critical for drug discovery. Determining the natural cytotoxic effects resulting from test compounds is an essential research activity. A CellTox Green Cytotoxicity Assay to monitor cytotoxicity in real time of continues cell culture during 40 hours of the compound treatment was used to screen Tox21 10K library compounds in HepG2 cells. CellTox Green Cytotoxicity Assay is a nonlytic, homogeneous, biofluorescent method to measure cytotoxicity in cell culture after experimental manipulation. The assay system uses a proprietary asymmetric cyanine dye that is excluded from viable cells but preferentially stains the dead cell's DNA. […] Viable cells produce no appreciable increases in fluorescence. Therefore, the fluorescence signal produced by the binding interaction with dead cell DNA is proportional to cytotoxicity.
The mixture of HepG2 cell suspension and reagents were dispensed at 600cells/6 ul/well in 1536-well tissue culture treated black solid bottom plates using a Multidrop dispenser. After the assay plates were incubated at a 37 C/5% CO2 incubator for 5 hours, 23 nL of compounds dissolved in DMSO, positive and negative controls was transferred to the assay plate by a pintool work station. The plates were incubated at 37 C for 40 hours. The fluorescence intensity were measured at 0h, 8h, 16h, 24h, 32h and 40h time points using ViewLux plate reader during compound treatment.
On the % scale 0 is the no-effect control and ±100 the full control effect.

SMILES	cytotoxicity
N[C@@H](CCC(=O)N[C@@H](CS)C(=O)NCC(=O)O)C(=O)O	-12.9% [at 15.8 µM]
O=C(O)c1ccc(Cl)cc1Cl	-10.7%
O=C1c2ccccc2C(=O)c2cc(S(=O)(=O)O)ccc21	-10.2%
CC1(C)S[C@@H]2[C@H](N=CN3CCCCCC3)C(=O)N2[C@H]1C(=O)O	-18.9% [at 35.3 µM]
COc1ccc(OC)c(Cl)c1	-4.39%
COCCOC(=O)C1=C(C)NC(C)=C(C(=O)OC(C)C)C1c1cccc([N+](=O)[O-])c1 (stereo not given)	0.337% [at 35.3 µM]
CC1=CCC(C(C)C)=CC1	-6.56%
CNS(=O)(=O)CCc1ccc2[nH]cc(C3CCN(C)CC3)c2c1	-16.3% [at 35.3 µM]
C[Si](C)(C)C	-20.3%
Cc1cc(Cl)c(C)cc1Cl	-3.56%
COc1ccc2nc(SCc3ncc(C)c(OC)c3C)[nH]c2c1	-4.38% [at 35.3 µM]
CCOC(=O)c1ccc(OC(=O)CCCCCN=C(N)N)cc1	-5.6% [at 35.3 µM]
CC(C)C[C@H](NC(=O)CNC(=O)[C@H](Cc1ccc(O)cc1)NC(=O)[C@H](CO)NC(=O)[C@H](Cc1c[nH]c2ccccc12)NC(=O)[C@H](Cc1cnc[nH]1)NC(=O)[C@@H]1CCC(=O)N1)C(=O)N[C@@H](CCCN=C(N)N)C(=O)N1CCC[C@H]1C(=O)NCC(N)=O (stereo in doubt)	-11.1% [at 35.3 µM]
CCOC(=O)[C@H](CCc1ccccc1)N[C@@H](C)C(=O)N1C(=O)N(C)C[C@H]1C(=O)O	2.61% [at 35.3 µM]
O=C(OCC(COC(=O)c1cccnc1)(COC(=O)c1cccnc1)COC(=O)c1cccnc1)c1cccnc1	-1.46% [at 35.3 µM]
Nc1ccc(S(=O)(=O)Nc2ccc(Cl)nn2)cc1	1.16% [at 35.3 µM]
CCCCCCCCC(=O)Cl	2.26%
CC(CN)CC(C)(C)CCN (stereo not given)	-0.107% [at 200 µM]
O=C(c1ccc(O)cc1)c1ccc(O)c(O)c1O	-4.33%
CC(=O)c1sc(C)nc1C	12.9%

SMILES	cytotoxicity
Nc1cccc(O)c1	-0.524%
CCOCCOC(=O)/C=C/c1ccc(OC)cc1	-21.2% [at 35.3 µM]
O=C(OCC1(COC(=O)c2cccnc2)CCCC(COC(=O)c2cccnc2)(COC(=O)c2cccnc2)C1O)c1cccnc1	1.96% [at 35.3 µM]
CCc1ccc(C=O)cc1	0.0978%
Cc1ccsc1/C=C/C1=NCCCN1C	3.67% [at 35.3 µM]
O=C(CS(=O)Cc1ccco1)NC/C=C\COc1cc(CN2CCCCC2)ccn1 (stereo not given)	0.439% [at 35.3 µM]
C=C1CC/C=C(\C)CC[C@@H]2[C@@H]1CC2(C)C	3.3%
CCN1CCc2nc(N)oc2CC1	-14.9% [at 35.3 µM]
O=C(CCNNC(=O)c1ccncc1)NCc1ccccc1	12.4% [at 35.3 µM]
C=C(C)C(=O)OCC(C)(C)COC(=O)C(=C)C	19%
CC(C)OC(=O)CCCCC(=O)OC(C)C	1.79%
COC(=O)C1CC(=O)C(C(=O)OC)CC1=O (stereo not given)	-7.82% [at 6.97 µM]
CCCC(=O)C(C)=O	-2.68%
O=C1c2cccc3c2[C@H](CCC3)CN1[C@@H]1CN2CCC1CC2	5.74% [at 35.3 µM]
CN1C(C)(C)CCCC1(C)C	15.6% [at 35.3 µM]
CCOCCOCCOCC	1.04%
CC(C)(C)NC(N)=O	13.4%
CCCCCCCCSCC	-0.0981%
ClCCCl	-7.77%
O=C1CC(c2ccc(Cl)cc2)CC(=O)N1	-12.6% [at 35.3 µM]
